From PubChem
MCL1 BIM primary: inhibitors of human MCL1 binding to BIM-BH3 peptide. GST-MCL1 / FITC-Bim-BH3 fluorescence polarization. inhibition, % at 10.9 µM. Q07820. hit rate 0.68% among 320,000;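 active = inhibition above the mean inhibition of all tested compounds plus 3 SD, set per campaign, cut at about 40% in these data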;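 note: 0% = DMSO wells and 100% = unlabeled Bim-BH3 peptide control; higher means more loss of mP so more displacement of Bim peptide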
Target sequence (Q07820 whole entry, looked up): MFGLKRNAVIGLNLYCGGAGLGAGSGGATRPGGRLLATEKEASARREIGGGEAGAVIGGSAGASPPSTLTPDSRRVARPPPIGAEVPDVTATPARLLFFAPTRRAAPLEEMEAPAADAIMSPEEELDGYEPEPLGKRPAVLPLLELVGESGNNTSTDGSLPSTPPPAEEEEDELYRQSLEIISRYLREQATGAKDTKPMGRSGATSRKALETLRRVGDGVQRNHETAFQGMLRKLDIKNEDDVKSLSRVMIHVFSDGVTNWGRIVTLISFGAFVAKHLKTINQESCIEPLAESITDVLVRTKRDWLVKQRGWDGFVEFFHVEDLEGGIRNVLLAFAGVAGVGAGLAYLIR
Mcl1-Bid inh: disrupts binding of human Mcl-1 to Bid peptide; Q07820; TR-FRET Mcl-1/Bid-Dy647 peptide binding, 1536-well; inhibition, % at 21.7 µM; hit rate 0.97% among 220,000;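 active = compounds that cut the binding signal by more than half at the single screening dose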;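 note: His-tagged Mcl-1 with europium anti-His antibody binding Bid BH3 peptide; 0% = Mcl-1 plus peptide wells and 100% = peptide-only wells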
Mcl1 Noxa PPI: Mcl-1/Noxa interaction inhibition. Q07820. inhibition, % at 21.7 µM. hit rate 1.5% among 220,000. TR-FRET Mcl-1/Noxa peptide binding, 2 h;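 active = compounds that cut the protein-peptide binding signal by more than 50% relative to plate controls in a single-dose test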;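 note: His-tagged Mcl-1 with rhodamine Noxa BH3 peptide and terbium anti-His antibody; 0% = Mcl-1 plus Noxa peptide wells and 100% = peptide-only wells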
Bim-Mcl-1: human Bim-Mcl-1 interaction inhibition | inhibition, % at 10 µM | AID 1009 | Q07820 | hit rate 0.1% among 190,000 | Bead-based flow cytometry, Bim peptide-Mcl-1 binding; in the data active = inhibition above about 40%;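 note: 0% = no compound tracer wells and 100% = peptide blocker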
GLD-1 TGE inh: GLD-1-TGE RNA interaction inhibition (C. elegans); AID 2280; Q17339; hit rate 0.44% among 320,000; inhibition, % at 5.96 µM; purified GLD-1 + fluorescein TGE RNA, fluorescence polarization;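 active = percent inhibition above a per-plate cutoff, the plate mean of test compounds plus 3 SD, cut at about 30% in these data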;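 note: 0% = DMSO wells with GLD-1 and probe and 100% = wells lacking GLD-1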
BCLXL inh: blocks human Bcl-xL binding to Bim BH3 peptide | GST-Bcl-xL / FITC-Bim BH3 peptide fluorescence polarization | inhibition, % at 10.9 µM | Q07817 | AID 2129 | hit rate 0.7% among 320,000;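 active = inhibition above the mean of all tested compounds plus 3 SD, cutoff set per campaign, cut at about 30% in these data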;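 note: 0% = DMSO wells and 100% = unlabeled Bim-BH3 peptide competitor; inhibitors lower millipolarization by displacing the labeled peptide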
Target sequence (Q07817 whole entry, looked up): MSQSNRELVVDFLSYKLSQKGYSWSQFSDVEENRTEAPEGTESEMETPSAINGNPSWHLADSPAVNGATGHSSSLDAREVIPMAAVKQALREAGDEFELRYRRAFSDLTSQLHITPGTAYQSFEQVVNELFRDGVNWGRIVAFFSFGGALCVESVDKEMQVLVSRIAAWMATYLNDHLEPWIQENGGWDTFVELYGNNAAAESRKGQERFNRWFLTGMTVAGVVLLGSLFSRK
Bcl-xL conf: Bcl-xL (human) inhibition, MCL1 counter-screen confirmation. shares compounds with MCL1 BIM primary. GST-Bcl-xL / FITC-Bim BH3 peptide FP binding. hit rate 54% among 1,700. AID 2166. inhibition, % at 10.9 µM;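 active = inhibition above a cutoff equal to the mean inhibition of all tested compounds plus 3 SD, cut at about 30% in these data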;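 note: 0% = DMSO wells and 100% = unlabeled Bim BH3 control peptide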
MCL1 BIM confirm: confirmation of human MCL1 and BIM-BH3 interaction inhibitors | inhibition, % at 10.9 µM | shares compounds with MCL1 BIM primary | hit rate 61% among 1,700 | GST-MCL1 / FITC-Bim-BH3 fluorescence polarization | AID 2168;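 active = inhibition above the average of all tested compounds plus 3 SD, cut at about 40% in these data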;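 note: 0% = DMSO wells and 100% = unlabeled Bim-BH3 control peptide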
* hit, by the source's call; . = no result shown; + = active, no number. The list is not random: actives were taken first. Their share in the collection is about 2.3%.

SMILES | MCL1 BIM primary | Mcl1-Bid inh | Mcl1 Noxa PPI | Bim-Mcl-1 | GLD-1 TGE inh | BCLXL inh | Bcl-xL conf | MCL1 BIM confirm
CCOC(=O)C1Nc2ccc(C)cc2C2C=CCC12 (configuration not stated) | 50.8* | . | . | . | 8.5 | 23.3 | 4.0 | 3.0
COc1ccc(NS(=O)(=O)c2ccc(F)c(Cl)c2)cn1 | 123.6* | . | . | . | 99.5* | 102.9* | 48.9* | 57.0*
CC(=O)Nc1sc(NC(=O)c2ccc(Cl)cc2)nc1-c1cccs1 | 6.6 | -18.8 | 30.6 | -1.0 | 3.1 | 11.7 | . | .
COc1ccc(NC(=O)c2c(C)noc2C(C)C)cc1S(=O)(=O)N1CCCCC1 | -18.5 | . | . | . | 3.0 | -9.6 | . | .
CN(C)C(CNC(=O)c1cccc(C(F)(F)F)c1)c1ccco1 (configuration not stated) | -3.1 | . | . | . | -6.0 | -4.1 | . | .
O=c1oc(-c2ccc(Br)o2)nc2ccccc12 | 97.7* | 26.1 | 37.1 | -13.0 | 7.6 | 5.2 | -2.0 | 12.8
CCc1n[nH]c(=S)n1/N=C/c1cc(OC)cc([N+](=O)[O-])c1O | 59.9* | -125.7 | 78.2* | 1.0 | 4.1 | 4.8 | 16.4 | 67.7*
CCC(C)(C)NC(=O)C(C(C)C)N(CC1CCCO1)C(=O)CNS(=O)(=O)c1ccccc1 (configuration not stated) | 4.7 | . | . | . | 9.2 | 5.7 | . | .
CCN=c1scc(C)n1/N=C/c1ccc(O)c(O)c1O | 51.7* | -28.3 | 60.2* | 7.0 | 5.3 | 14.8 | 33.1* | 57.4*
CCOC(=O)c1c(OCC)[nH]c2c1cc(O)c1ccccc12 | 41.5* | -23.0 | 75.0* | 8.0 | 16.2 | 16.3 | 55.9* | 73.0*
COc1ccccc1N1CCN(C(=O)NC23CC4CC(CC(C4)C2)C3)CC1 | 2.8 | -32.6 | -6.1 | 0.0 | -2.3 | 2.4 | . | .
COc1ccccc1/C=C1/C(=O)N(c2ccccc2)N=C1C | -9.8 | . | . | . | 0.8 | -1.7 | . | .
CCN1CCN(Cc2c(O)ccc3c2O/C(=C\c2ccccc2)C3=O)CC1 | 54.9* | -30.9 | 6.9 | 1.0 | 17.7 | 54.4* | 59.0* | 61.9*
O=C(Cc1cccs1)N/N=C/c1ccco1 | -2.4 | -13.3 | 10.7 | -5.0 | 6.4 | -0.7 | . | .
CCCCN(C(=O)c1cc2ccccc2o1)c1c(N)n(CC(C)C)c(=O)[nH]c1=O | -0.6 | 15.1 | 19.5 | 0.0 | 6.1 | 1.7 | . | .
Cc1ccc(C(=O)NC(=S)Nc2ccc(-c3ccc(CO)o3)cc2)cc1 | 16.8 | 13.1 | 25.6 | -1.0 | 0.2 | 3.1 | . | .
Oc1ccc(Nc2ncnc3c2oc2ccccc23)cc1 | 6.1 | . | . | . | -4.0 | 1.4 | . | .
CSc1nnc(N2C(=O)C(O)=C(C(=O)c3ccco3)C2c2ccccc2)s1 (configuration not stated) | 53.5* | . | . | . | 54.3* | 54.0* | 54.2* | 69.6*
O=C(N/N=C/c1ccoc1)c1cc(O)cc(O)c1 | 43.3* | . | . | . | 0.4 | 21.2 | 24.8 | 56.2*
Cc1c(Br)c(O)c(Br)c2sc(=O)oc12 | 78.6* | -11.1 | 50.5* | . | 2.8 | 35.9* | 20.5 | 49.0*
Cc1cccc(N(Cc2ccccc2)C(=O)c2cccc(S(=O)(=O)N3CC(C)OC(C)C3)c2)c1 (configuration not stated) | 8.7 | . | . | . | -1.1 | 5.1 | . | .
CCCOc1ccc(C(=O)Nc2ccc(NC(=O)c3cccs3)cc2)cc1 | -0.1 | . | . | . | -1.6 | 2.9 | . | .
COc1ccccc1C1C=C(c2ccc(Cl)cc2)Nc2nc(NS(C)(=O)=O)nn21 (configuration not stated) | 71.0* | -13.8 | -7.0 | -1.0 | 70.6* | 66.3* | 45.9* | 59.2*
CCOC(=O)CC(=O)CSc1nc(CC)c(C)cc1C#N | -3.2 | -13.1 | 17.5 | . | -3.8 | -5.8 | . | .
CN1CC=C2C(C#N)=C(N)C(C#N)(C#N)C(c3cccc(Cl)c3Cl)C2C1 (configuration not stated) | 87.6* | -15.2 | 8.6 | 0.0 | 68.5* | 83.4* | 56.2* | 60.6*
SMILES | MCL1 BIM primary | Mcl1-Bid inh | Mcl1 Noxa PPI | Bim-Mcl-1 | GLD-1 TGE inh | BCLXL inh | Bcl-xL conf | MCL1 BIM confirm
CN(Cc1c(F)cccc1Cl)C(=O)C1=CC=CN2CCS(=O)(=O)N=C12 | . | . | . | . | -1.4 | . | . | .
Clc1ccccc1OCCN1CCCCC1 | 4.6 | 20.3 | 15.6 | -3.0 | 3.4 | 4.7 | . | .
O=C(c1cc2ccccc2o1)N(C1CC1)C1(C(=O)Nc2ccccc2)CCCC1 | -6.3 | -21.6 | 9.1 | -2.0 | 2.5 | -2.7 | . | .
CCOc1ccc(C2OC34CCCCC3C(C#N)(C#N)C2(C#N)C(=N)O4)cc1OC (configuration not stated) | 167.2* | -32.8 | 11.8 | -1.0 | 130.4* | 142.9* | 107.3* | 132.7*
OCCCc1nc2n(n1)C(c1ccccc1)C=C(c1ccccc1)N2 (configuration not stated) | 28.4 | -25.8 | 7.1 | -1.0 | 19.0 | 24.3 | . | .
Cc1ccc(OCCOCCn2ccnc2)c(Br)c1 | 43.6* | 21.9 | 9.2 | -8.0 | -1.6 | -1.4 | -8.3 | -21.5
CCC(C)[C@H](NC(=O)C1CC(=O)N(c2ccc3c(c2)OCO3)C1)C(=O)NC1CCCCC1 (some centres not stated) | 59.6* | . | . | . | 38.0* | 54.3* | 59.6* | 77.7*
O=c1c(/C=N\NS(=O)(=O)c2ccccc2)coc2ccc(Cl)cc12 | -11.6 | . | . | . | 1.1 | -4.5 | . | .
CCOC(=O)C(C#N)=C1CCN(Cc2ccccc2)CC1 | 60.4* | . | . | . | 28.6 | 58.3* | 36.5* | 35.6
O=C1/C(=C/c2ccco2)CCc2ccccc21 | 13.0 | -72.6 | -7.8 | -1.0 | 5.1 | 8.3 | . | .
N#Cc1c(SCC(=O)Nc2nc3ccccc3s2)sc2c(O)cc(=O)[nH]c12 | 57.3* | . | . | . | 1.3 | 30.6* | 26.4 | 71.6*
CN(CCC#N)C(=O)COC(=O)c1c2c(nc3ccccc13)/C(=C/c1ccco1)CC2 | 67.3* | 63.3* | 84.7* | 22.0 | -23.3 | 44.5* | 40.3* | 47.6*
C=CCc1cccc(/C=N/NC(=O)CNc2cccc3ccccc23)c1O | 47.3* | -15.5 | 38.0 | 1.0 | 9.3 | 0.5 | 11.1 | 53.6*
N=c1c(C(=O)NCc2ccco2)cc2c(=O)n3ccccc3nc2n1C1CCCC1 | 63.0* | . | . | . | 21.6 | 54.4* | 156.8* | 193.8*
COC(=O)COc1ccc(/C=C2/NC(=O)N(CC(=O)OC)C2=O)cc1 | -8.0 | -39.1 | 14.1 | -2.0 | 7.0 | 1.8 | . | .
COc1ccccc1C(=O)Oc1ccc2c(c1)O/C(=C\c1ccncc1)C2=O | 141.6* | 8.3 | 22.9 | 14.0 | 100.9* | 123.1* | 31.9* | 52.4*
COc1nnc(-c2ccc(C)c(S(=O)(=O)NC(C)(C)CO)c2)c2ccccc12 | 0.3 | . | . | . | -5.9 | 6.1 | . | .
O=C(O)c1ccc(N=Cc2c(O)ccc3oc4c(c23)CCCC4)cc1 | 3.7 | -15.7 | 20.3 | . | 9.6 | 3.6 | . | .
CSc1nsc(SCC(=O)Nc2cccc(NC(C)=O)c2)n1 | 9.9 | . | . | . | -4.0 | 5.2 | . | .
Cc1csc(=O)n1CC(=O)OCC(=O)NCc1ccc(F)cc1 | 0.1 | . | . | . | 2.9 | 2.3 | . | .
CN1CCN(C(c2ccc(Cl)cc2)c2cc(Cl)c3cccnc3c2O)CC1 (configuration not stated) | 43.4* | . | . | . | 8.4 | 17.6 | 35.6* | 95.4*
